Reference: PubChem BioAssay (NCATS)
Inconclusive results are not listed. Entries that show only a call come without a potency. The source made the active and inactive calls. Unless noted, calls come from the whole dose curve; as a rule, active = well fitted inhibition curve with a large enough effect; inconclusive = small, poorly fitted or top-dose-only effect; inactive = no such curve, though single readings can be large or run the other way.

How the values were obtained:
[1] = qHTS assay for measurement of the activity of small molecule inhibitors on Zika virus induced Caspase-3 activity in human iPSC derived neural progenitor cells (hNPCs) (AID 1224857); note: nearly all actives have a fitted effect of over 65% in size
Outline: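 Percent inhibition of virus-induced caspase-3/7 luminescence (Caspase-Glo), scaled between uninfected cells and Zika-infected cells. hNPCs received compound 1 hr before ZIKV at 2 FFU/cell, with 6 hours infection at 37 C.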

[2] = qHTS assay for measurement of the activity of small molecule inhibitors on Zika virus induced Caspase-3 activity in human astrocytoma cells (AID 1224859)
Outline: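 Luminescent caspase-3/7 read-out (30 min reagent, room temperature) in human SNB-19 cells infected 6 h with ZIKV (2 FFU/cell) after 1 h compound pre-incubation; Data were normalised to uninfected and infected wells.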

[3] = Immunotoxin (SS1P) sensitization/mitigation study. Vehicle arm (DMEM) (AID 1159513; call rule not given here)
[4] = High-throughput drug toxicity screening in the BPDCN cell line Gen2.2 (AID 1224824; call rule not given here;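 note: cells exposed to compounds for 48 h before reading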); conditions: Gen2.2 BPDCN cells; at 45.8 µM (top of the series)
Outline: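 CellTiter-Glo luminescence read after 48 h compound exposure at 37 C defines viability; percent activity set with DMSO as 100% and bortezomib (9.2 uM final) as 0%. 500 exponentially growing cells per well, RPMI plus 10% FBS.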

[5] = High-throughput drug toxicity screening in the BPDCN cell line Cal-1 (AID 1224825; call rule not given here); conditions: Cal-1 BPDCN cell viability, qHTS; at 45.8 µM (top of the series)
Outline: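 Exponentially growing Cal-1 cells, 500 per well in phenol red-free RPMI with 10% FBS, were exposed to compounds for 48 h at 37 °C, 5% CO2. Viability was read by CellTiter-Glo luminescence and normalised to DMSO (100%) and 9.2 uM bortezomib (0%).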

[6] = qHTS Screen of the MIPE 4.0 Collection Against Ewings Sarcoma (RDES) (AID 1259252); note: nearly all actives have a fitted effect of over 35% in size
Outline: (§1)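 Measured: ATP luminescence (CellTiter-Glo) 10 min after reagent addition, following 48 h drug treatment. Relative luciferase units converted to percent activity, with no-cell wells as full and DMSO wells as zero inhibition.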

[7] = qHTS Screen of the MIPE 4.0 Collection Against Ewings Sarcoma (TC71) (AID 1259253); note: nearly all actives have a fitted effect of over 40% in size
Outline: as §1

[8] = qHTS Screen of the MIPE 4.0 Collection Against Ewings Sarcoma (EW8) (AID 1259255); note: nearly all actives have a fitted effect of over 35% in size
Outline: as §1

[9] = qHTS Screen of the MIPE 4.0 Collection Against Ewings Sarcoma (TC32) (AID 1259256); note: nearly all actives have a fitted effect of over 45% in size
From the text: There is a large unmet medical need for treatments for Ewing sarcoma, a pediatric sarcoma. We sought to identify compounds that inhibited Ewing sarcoma cells in vitro with the goal to then test promising drugs in two drug combinations in vitro to look for synergistic drug combinations. Promising combinations would then proceed to additional validation, including in vivo testing.
Using the NCATS developed oncology compound library called the Mechanism of Interrogation Plate (MIPE), four Ewing sarcoma cell lines were evaluated (TC32, TC71, RDES, EW8). Compounds, in a 12-point titration series, were incubated with cells for 48 hours and the read out was cell viability (CellTiter-Glo from Promega). These initial experiments were used to select appropriate concentrations of each single agent for subsequent two-drug matrix combinations such that the concentrations in the matrices would span both activity and non-activity.
Cells, in the log phase of growth, were seeded in 5 uL of RPMI plus 5% FBS, […] L-glutamine, 100 U/ml penicillin and 100 ug/ml streptomycin into 1536-well solid-bottom white tissue culture treated Greiner Bio One Plates (789173-F) using a MultiDrop Combi (Thermofisher Scientific) dispenser and a small sterile cassette. […] Plates were incubated at room temperature for 10 minutes prior to reading the luminescence on the Viewlux (PerkinElmer). […]

Cc1cccc(Cc2cnc[nH]2)c1C
Potency [1]: inactive
outcome [2]: inactive

ClC1=C(Cl)C2(Cl)C(CBr)CC1(Cl)C2(Cl)Cl (centres undefined)
Potency [1]: inactive
outcome [2]: inactive

COP(=O)(OC)C(O)C(Cl)(Cl)Cl (centres undefined)
Potency [1]: inactive
outcome [2]: inactive

Cc1ccc([N+](=O)[O-])[c]2c1[O][Hg]2
Potency [1]: inactive

O=C(N[C@H]1N=C(c2ccccc2F)c2cccc3c2N(CC3)C1=O)c1cc2ccccc2[nH]1
Potency [1]: inactive
outcome [2]: inactive

CC(N)C(=O)OC(C)(C)Cc1ccc(Cl)cc1 (centres undefined)
Potency [1]: inactive

CCCCC1C(=O)NC(=O)N(C2CCCCC2)C1=O (centres undefined)
Potency [1]: inactive
outcome [2]: inactive

CCS(=O)(=O)C(C)(C)S(=O)(=O)CC
Potency [1]: inactive
outcome [2]: inactive

O=C(O)c1nn(Cc2ccc(Cl)cc2Cl)c2ccccc12
outcome [3]: inactive
cell viability, % of control (lower = more cytotoxic) [4]: 98.4%
viability (% of control) [5]: 95.1%
Potency [1]: inactive
outcome [2]: inactive
Potency [6]: inactive
Potency [7]: inactive
Potency [8]: inactive

CN(C)CCc1c[nH]c2ccccc12
Potency [1]: inactive
outcome [2]: inactive

COc1ccc(C(=O)N2CCCC2=O)cc1
cell viability, % of control (lower = more cytotoxic) [4]: 46.4%
viability (% of control) [5]: 41.6%
outcome [2]: inactive
Potency [7]: inactive
Potency [8]: inactive
Potency [9]: inactive

Oc1c(Br)cc(Br)cc1Br
Potency [1]: inactive
outcome [2]: inactive

C[C@]12CC[C@H]3[C@@H](CCC4=CC(=O)CC[C@@H]43)[C@@H]1CC[C@@H]2O
Potency [1]: inactive
outcome [2]: inactive

C[C@]12CCC(=O)C=C1CC[C@@H]1[C@@H]2[C@@H](O)C[C@@]2(C)[C@H]1CC[C@]2(O)C(=O)CO
outcome [3]: inactive

Nc1ccccc1C(=O)OCC(O)CO (centres undefined)
Potency [1]: inactive
outcome [2]: inactive

C[C@@H]1CC[C@H]2[C@@H](C)C(=O)O[C@@H]3O[C@@]4(C)CC[C@@H]1[C@]32OO4
Potency [1]: inactive
outcome [2]: inactive
